In one assay the test system is T1, PCTK1.
T1 construct: gene CDK16
As to conditions: concentration: 1 μM,replicates: in singlicate; n = 1.
With `CCn1c(-c2nonc2N)nc2c(C#CC(C)(C)O)nc(OCCN)cc21.Cl.Cl` [GSK902056], the “%Inh” value worked out at 2%. For the compound `COc1ccc(C[C@@H](CN)NC(=O)c2cc(Br)c(-c3ccnc4[nH]ccc34)s2)cc1.Cl.Cl` [GSK1389063], the “%Inh” value came out at 16%.

As to `Cc1ccc2c(-c3ccncc3)c(-c3ccc(F)cc3)nn2c1.Cl` [GW461484], the “%Inh” value stood at 0%.

As to `Cl.Cl.NC[C@H](Cc1ccc(C(F)(F)F)cc1)NC(=O)c1cc(Br)c(-c2ccnc3[nH]ccc23)s1` [GSK1487252], the “%Inh” value was found to be 0%. On the same count and under the same terms, then `O=C(NCCCN1CCOC1=O)c1cnc(NCc2cc(Cl)ccc2Cl)nc1NC1CCCC1`, with 0%; and `C=CC(=O)Nc1cc2c(Nc3ccc(F)c(Cl)c3)ncnc2cc1OCCCN1CCOCC1` [GW781483], with 1%; and `NC(=O)c1cc(-c2ccccc2)cc2c(C3CCNCC3)c[nH]c12` [GSK301362], with 9%.

In the case of `C[C@@H]1CCN(C(=O)CC#N)C[C@@H]1N(C)c1ncnc2[nH]ccc12`, the “%Inh” value is given as 0%.

Regarding `Cc1occc1-c1nc(N)c(OC[C@@H](N)Cc2c[nH]c3ccccc23)cc1-c1cc2c(C)n[nH]c2cn1` [GSK1660450], the “%Inh” value is 10%. Consider `C[C@H]1Oc2cc(cnc2N)-c2c(nn(C)c2C#N)CN(C)C(=O)c2ccc(F)cc21`, for which the “%Inh” value stood at 0%.

With `CN(C)CC(O)COc1ccc(Nc2nccc(-c3cnn4nc(N5CCOCC5)ccc34)n2)cc1` (centres unmarked) [GW767488], the “%Inh” value is 97.6%. Take `CCN(CC)CCCCNc1ncc2cc(-c3c(Cl)cccc3Cl)c(NC(=O)NC(C)(C)C)nc2n1`: the “%Inh” value is 0%. On the same count and under the same terms, then `Cl.Cl.NC[C@H](CC1CCCCC1)NC(=O)c1cc(Br)c(-c2ccnc3[nH]ccc23)s1` [GSK1581427], with 3%; and `CN(C)CCOc1ccc(-c2cc(-c3c[nH]nc3-c3ccccn3)ccn2)cc1` [GW835314], with 3%; and `O=C(NCCNc1ccnc(NCc2ccc(F)cc2)n1)c1cc2ccccc2s1` [GSK1379944], with 8%. For the compound `Cc1cc2cn[nH]c2cc1-c1cccc2c(N)c(C(N)=O)nnc12`, the “%Inh” value is on record as 26%.

`CC(C)N1C(=O)Cc2cc(Nc3ncc(C(F)(F)F)c(NCc4cccc(S(C)(=O)=O)c4)n3)ccc21`: the “%Inh” value is 0%. Same read-out and setting: then `Cl.Oc1cc(-c2nc(-c3ccccc3)[nH]c2-c2ccncc2)ccc1Cl` [SB-386023], with 0%; and `CC(C)Nc1cc(-c2ccc3c(N)n[nH]c3c2)nc(N)n1` [GSK2221681], with 0%; and `Cc1ccc(-n2nc(C(C)(C)C)cc2NC(=O)Nc2ccc(OCCN3CCOCC3)c3ccccc23)cc1` [GW839464], with 0%. The same measure, in the same setting: the result for `C[C@@H](Oc1cc(-c2cnn(C3CCNCC3)c2)cnc1N)c1c(Cl)ccc(F)c1Cl` reads 25%.

`Cc1n[nH]c2ccc(-c3cc(OC[C@@H](N)Cc4ccccc4)cnc3-c3ccoc3)cc12.O=C(O)C(F)(F)F.O=C(O)C(F)(F)F` [GSK507358]: the “%Inh” value is recorded as 4%. Same read-out and setting: the result for `CCN(CC)CCOc1ccc(Nc2ncc3cc(-c4c(Cl)cccc4Cl)c(=O)n(C)c3n2)cc1` [SB-601273] reads 0%; that for `Cl.Cl.Nc1nc(-c2ccc3c(N)n[nH]c3c2)cc(N2CCCC(NC(=O)c3ccccc3)C2)n1` (centres unmarked) [GSK2286775], 5%; that for `Cc1cc(C(=O)Nc2ccc(Oc3ccc4nc(NC(=O)C5CC5)cn4n3)cc2)nn1-c1ccccc1`, 0%. As to `Nc1nc(Nc2ccccc2)cc(-c2ccc3c(N)n[nH]c3c2)n1` [GSK2225749], the “%Inh” value worked out at 0%.

A further assay has as its system T2, PCTK2.
T2 construct: gene CDK17
As to conditions: concentration: 1 μM,replicates: in singlicate; n = 1.
`CCn1c(-c2nonc2N)nc2c(C#CC(C)(C)O)nc(OCCN)cc21.Cl.Cl` [GSK902056]: the “%Inh” value worked out at 0%. On the same count and under the same terms, the result for `COc1ccc(C[C@@H](CN)NC(=O)c2cc(Br)c(-c3ccnc4[nH]ccc34)s2)cc1.Cl.Cl` [GSK1389063] reads 0%. As to `Cc1ccc2c(-c3ccncc3)c(-c3ccc(F)cc3)nn2c1.Cl` [GW461484], the “%Inh” value is given as 0%. Regarding `Cl.Cl.NC[C@H](Cc1ccc(C(F)(F)F)cc1)NC(=O)c1cc(Br)c(-c2ccnc3[nH]ccc23)s1` [GSK1487252], the “%Inh” value is on record as 0%. Same read-out and setting: then `O=C(NCCCN1CCOC1=O)c1cnc(NCc2cc(Cl)ccc2Cl)nc1NC1CCCC1`, with 0%; and `C=CC(=O)Nc1cc2c(Nc3ccc(F)c(Cl)c3)ncnc2cc1OCCCN1CCOCC1` [GW781483], with 0%; and `NC(=O)c1cc(-c2ccccc2)cc2c(C3CCNCC3)c[nH]c12` [GSK301362], with 0%. Same read-out and setting: the result for `C[C@@H]1CCN(C(=O)CC#N)C[C@@H]1N(C)c1ncnc2[nH]ccc12` reads 0%; that for `Cc1occc1-c1nc(N)c(OC[C@@H](N)Cc2c[nH]c3ccccc23)cc1-c1cc2c(C)n[nH]c2cn1` [GSK1660450], 0%; that for `C[C@H]1Oc2cc(cnc2N)-c2c(nn(C)c2C#N)CN(C)C(=O)c2ccc(F)cc21`, 1%. `CN(C)CC(O)COc1ccc(Nc2nccc(-c3cnn4nc(N5CCOCC5)ccc34)n2)cc1` (centres unmarked) [GW767488]: the “%Inh” value was determined as 91.9%. Consider `CCN(CC)CCCCNc1ncc2cc(-c3c(Cl)cccc3Cl)c(NC(=O)NC(C)(C)C)nc2n1`, for which the “%Inh” value is reported as 0%. The same measure, in the same setting: the result for `Cl.Cl.NC[C@H](CC1CCCCC1)NC(=O)c1cc(Br)c(-c2ccnc3[nH]ccc23)s1` [GSK1581427] reads 0%.

With `CN(C)CCOc1ccc(-c2cc(-c3c[nH]nc3-c3ccccn3)ccn2)cc1` [GW835314], the “%Inh” value was determined as 7%. The same measure, in the same setting: the result for `CNC(=O)c1ccccc1Sc1ccc2c(/C=C/c3ccccn3)n[nH]c2c1` reads 0%; that for `O=C(NCCNc1ccnc(NCc2ccc(F)cc2)n1)c1cc2ccccc2s1` [GSK1379944], 0%; that for `Cc1cc2cn[nH]c2cc1-c1cccc2c(N)c(C(N)=O)nnc12`, 14%. Consider `CC(C)N1C(=O)Cc2cc(Nc3ncc(C(F)(F)F)c(NCc4cccc(S(C)(=O)=O)c4)n3)ccc21`, for which the “%Inh” value was 20%. The same measure, in the same setting: then `Cl.Oc1cc(-c2nc(-c3ccccc3)[nH]c2-c2ccncc2)ccc1Cl` [SB-386023], with 0%; and `CC(C)Nc1cc(-c2ccc3c(N)n[nH]c3c2)nc(N)n1` [GSK2221681], with 0%. Regarding `Cc1ccc(-n2nc(C(C)(C)C)cc2NC(=O)Nc2ccc(OCCN3CCOCC3)c3ccccc23)cc1` [GW839464], the “%Inh” value was found to be 13%. Regarding `C[C@@H](Oc1cc(-c2cnn(C3CCNCC3)c2)cnc1N)c1c(Cl)ccc(F)c1Cl`, the “%Inh” value is 4%. The same measure, in the same setting: the result for `Cc1n[nH]c2ccc(-c3cc(OC[C@@H](N)Cc4ccccc4)cnc3-c3ccoc3)cc12.O=C(O)C(F)(F)F.O=C(O)C(F)(F)F` [GSK507358] reads 0%. Still for that read-out and setting: then `CCN(CC)CCOc1ccc(Nc2ncc3cc(-c4c(Cl)cccc4Cl)c(=O)n(C)c3n2)cc1` [SB-601273], with 24%; and `Cl.Cl.Nc1nc(-c2ccc3c(N)n[nH]c3c2)cc(N2CCCC(NC(=O)c3ccccc3)C2)n1` (centres unmarked) [GSK2286775], with 21%. On the same count and under the same terms, then `Cc1cc(C(=O)Nc2ccc(Oc3ccc4nc(NC(=O)C5CC5)cn4n3)cc2)nn1-c1ccccc1`, with 17%; and `Nc1nc(Nc2ccccc2)cc(-c2ccc3c(N)n[nH]c3c2)n1` [GSK2225749], with 0%.

(Values after publication PMC5540273 (PLoS ONE, 2017).)
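Further: KINOMEscan kinase panel screen.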
